Assay [1] can be described thus: qHTS of pediatric cancer cell lines to identify multiple opportunities for drug repurposing: Primary screen for Saos-2 cells (AID 1347097). Further: nearly all actives have a fitted effect of over 40% in size. Summed up: (§1)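 Cells seeded at 500-1,000 cells/well in growth media, rested 5 hours at 37 degrees C, 5% CO2, then dosed; MIPE compounds at 11-point (from 0.78 nM) and NPC at 8-point (from 0.59 nM) final concentrations. Viability by CellTiter-Glo luminescence after 48 hours.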

Assay [2] can be described thus: qHTS of pediatric cancer cell lines to identify multiple opportunities for drug repurposing: Primary screen for SK-N-SH cells (AID 1347098). Further: nearly all actives have a fitted effect of over 65% in size. A digest of the protocol:
(§2)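 Cells (500-1,000/well) rested 5 h, then received compounds for 48 h; metabolically active cells were measured by CellTiter-Glo luminescence. Final concentrations spanned up to 46 µM (MIPE, 11-point) or 0.59 nM-46 µM (NPC, 8-point) in primary screens, 11-point in follow-ups.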
A general note: In qHTS, concentration-response curves come from the screen itself.

Assay [3] in a line: qHTS of pediatric cancer cell lines to identify multiple opportunities for drug repurposing: Primary screen for NB1643 cells (AID 1347099). Further: nearly all actives have a fitted effect of over 50% in size. Summed up: as §1
Assay [4] is described as follows: qHTS of pediatric cancer cell lines to identify multiple opportunities for drug repurposing: Primary screen for LAN-5 cells (AID 1347100). A digest of the protocol:
(§3)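 Viability after 48 h compound treatment at 37C, 500-1,000 cells/well, read as ATP luminescence with CellTiter-Glo. Primary screens used 11-point (MIPE, 0.78 nM-46 µM) or 8-point (NPC, 0.59 nM-46 µM) final concentrations; follow-up screens used 11-point dilutions.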

Assay [5] is described as follows: qHTS of pediatric cancer cell lines to identify multiple opportunities for drug repurposing: Primary screen for BT-12 cells (AID 1347101). Further: nearly all actives have a fitted effect of over 25% in size. A digest of the protocol:
as §2

Assay [6] can be described thus: qHTS of pediatric cancer cell lines to identify multiple opportunities for drug repurposing: Primary screen for Rh18 cells (AID 1347102). Further: nearly all actives have a fitted effect of over 65% in size. Summed up: as §3
A short description of assay [7]: qHTS of pediatric cancer cell lines to identify multiple opportunities for drug repurposing: Primary screen for OHS-50 cells (AID 1347103). Further: nearly all actives have a fitted effect of over 40% in size. Summed up: as §2
Assay [8] is described as follows: qHTS of pediatric cancer cell lines to identify multiple opportunities for drug repurposing: Primary screen for RD cells (AID 1347104). Further: nearly all actives have a fitted effect of over 55% in size. Summed up: as §1
Assay [9] is described as follows: qHTS of pediatric cancer cell lines to identify multiple opportunities for drug repurposing: Primary screen for MG 63 (6-TG R) cells (AID 1347105). Further: nearly all actives have a fitted effect of over 50% in size. A digest of the protocol:
as §1

The nature of assay [10]: qHTS of pediatric cancer cell lines to identify multiple opportunities for drug repurposing: Primary screen for control Hh wild type fibroblast cells (AID 1347106). Further: nearly all actives have a fitted effect of over 55% in size. A digest of the protocol: as §3
A short description of assay [11]: qHTS of pediatric cancer cell lines to identify multiple opportunities for drug repurposing: Primary screen for Rh30 cells (AID 1347107). Further: nearly all actives have a fitted effect of over 75% in size. A digest of the protocol:
as §3

Assay [12] is described as follows: qHTS of pediatric cancer cell lines to identify multiple opportunities for drug repurposing: Primary screen for Rh41 cells (AID 1347108). Further: nearly all actives have a fitted effect of over 70% in size. Summed up:
as §1

Assay [13] can be described thus: qHTS of pediatric cancer cell lines to identify multiple opportunities for drug repurposing: Confirmatory screen for NB1643 cells (AID 1347109). Further: nearly all actives have a fitted effect of over 45% in size. Summed up:
as §3

Assay [14] is described as follows: qHTS of pediatric cancer cell lines to identify multiple opportunities for drug repurposing: Confirmatory screen for SK-N-MC cells (AID 1347111).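 Further: cells exposed to compound for 48 h before the readout; nearly all actives have a fitted effect of over 70% in size.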 Summed up:
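SK-N-MC cells at 500-1,000 cells/well in growth media were pre-incubated 5 h, then exposed to compounds at 11-point dilutions for 48 h at 37 degrees C, 5% CO2. Viability was read as CellTiter-Glo luminescence.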

Assay [15] can be described thus: qHTS of pediatric cancer cell lines to identify multiple opportunities for drug repurposing: Confirmatory screen for BT-12 cells (AID 1347112). Further: nearly all actives have a fitted effect of over 55% in size. Summed up: as §3
Assay [16] in a line: qHTS of pediatric cancer cell lines to identify multiple opportunities for drug repurposing: Confirmatory screen for LAN-5 cells (AID 1347113). Further: nearly all actives have a fitted effect of over 65% in size. A digest of the protocol: as §3
A short description of assay [17]: qHTS of pediatric cancer cell lines to identify multiple opportunities for drug repurposing: Confirmatory screen for DAOY cells (AID 1347114). Further: nearly all actives have a fitted effect of over 65% in size. A digest of the protocol:
(§4)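 Viability measured as metabolically active cells via CellTiter-Glo luminescence following 48 hours of compound exposure, 11-point dilutions in confirmatory testing. 500-1,000 cells/well plated 5 hours before dosing; controls were DMSO and 2.3 µM bortezomib.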

Assay [18] in a line: qHTS of pediatric cancer cell lines to identify multiple opportunities for drug repurposing: Confirmatory screen for NB-EBc1 cells (AID 1347115). Further: nearly all actives have a fitted effect of over 45% in size. Summed up: as §3
A short description of assay [19]: qHTS of pediatric cancer cell lines to identify multiple opportunities for drug repurposing: Confirmatory screen for SJ-GBM2 cells (AID 1347116). Further: nearly all actives have a fitted effect of over 60% in size. A digest of the protocol: as §4
Assay [20] is described as follows: qHTS of pediatric cancer cell lines to identify multiple opportunities for drug repurposing: Confirmatory screen for A673 cells (AID 1347110). Further: nearly all actives have a fitted effect of over 65% in size. A digest of the protocol:
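A673 cells seeded at 500-1,000 cells/well, rested 5 h, then dosed; primary MIPE 11-point (0.78 nM to 46 µM), NPC (0.59 nM to 46 µM); confirmatory 11-point. CellTiter-Glo luminescence after 48 h.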

Potency data for nine compounds are collected here from PubChem BioAssay (NCATS).

Records with an inconclusive call do not appear. Activity calls are given as the source filed them. The call rests on the fitted dose curve; in most records, active means well fitted curve in the direction sought with a large enough effect; inconclusive means small, poorly fitted or top-dose-only effect, or another doubt; inactive means no such curve, though single readings can be large; an effect the other way counts as inactive or inconclusive.
Potency means the concentration at half of the fitted maximal effect.

For `Cc1cc(Nc2cc(N3CCN(C)CC3)nc(C=Cc3ccccc3)n2)n[nH]1`, the Potency in [1] is 3.03 µM (active); in [2], 3.5 µM (active); in assay [3], 34 µM (active); in assay [4], 0.679 µM (active); in assay [5], 7.89 µM (active); in assay [6], 3.82 µM (active). The Potency is 2.22 µM (active) in assay [7]; 21.5 µM (active) in assay [8]; 21.5 µM (active) in assay [9]; 38.2 µM (active) in assay [10]; 34 µM (active) in assay [11]; 10.8 µM (active) in assay [12].

With `COc1cc2c(Oc3ccc(NC(=O)C4(C(=O)Nc5ccc(F)cc5)CC4)cc3F)ccnc2cc1OCCCN1CCOCC1`, the Potency in [1] is 2.64 µM (active); in assay [2], 2.41 µM (active); in [3], 6.62 µM (active); in [4] it was 0.372 µM (active); in [5] it was 19.3 µM (active); in assay [6] it was 4.69 µM (active). Besides, the Potency in assay [7] is 0.385 µM (active); in assay [8], 8.33 µM (active); in assay [9] it was 4.69 µM (active); in [10] it was 26.4 µM (active); in assay [11], 5.9 µM (active); in [12] it was 4.69 µM (active). The Potency is 5.22 µM (active) in assay [13]; 3.69 µM (active) in [14]; 13.1 µM (active) in assay [15]; 5.22 µM (active) in [16]; 11.7 µM (active) in assay [17]; 13.1 µM (active) in [18]. For the same compound, in assay [19], the Potency was 5.22 µM (active).

As to `C[C@@]12O[C@@H](C[C@]1(O)CO)n1c3ccccc3c3c4c(c5c6ccccc6n2c5c31)CNC4=O`, the Potency is 3.32 µM (active) in assay [1]; 1.92 µM (active) in [2]; 1.66 µM (active) in [3]; 0.132 µM (active) in assay [4]; 8.63 µM (active) in assay [5]; 3.32 µM (active) in assay [6]. The Potency is 0.217 µM (active) in assay [7]; 6.62 µM (active) in assay [8]; 4.69 µM (active) in [9]; 23.5 µM (active) in [10]; 7.43 µM (active) in assay [12]; 1.85 µM (active) in [13]. Moreover, the Potency is 1.04 µM (active) in [20]; 0.261 µM (active) in assay [14]; 14.7 µM (active) in assay [15]; 5.22 µM (active) in assay [16]; 9.27 µM (active) in assay [17]; 5.85 µM (active) in assay [18]. For the same compound, the Potency in assay [19] was 18.5 µM (active). The Potency result in assay [11] is “inactive”.

With `Cc1ccc(NC(=O)C2(c3ccc4c(c3)OC(F)(F)O4)CC2)nc1-c1cccc(C(=O)O)c1`, the Potency in [1] is 0.148 µM (active); in assay [2], 0.136 µM (active); in assay [3], 0.0332 µM (active); in assay [4], 0.0833 µM (active); in assay [5], 0.122 µM (active); in assay [6], 0.833 µM (active). The Potency in assay [7] was 0.0544 µM (active); in [8], 0.0743 µM (active); in assay [9], 0.148 µM (active); in assay [10], 11.8 µM (active); in assay [12], 0.296 µM (active); in assay [15] it was 10.4 µM (active). The Potency result in assay [11], in assay [13], in [20], in assay [14] and in assay [18] was “inactive” in each case.

`O=C(O)c1ccc2c(c1)nc(Nc1cccc(Cl)c1)c1ccncc12`: the Potency in assay [1] was 4.69 µM (active); in [2], 12.1 µM (active); in assay [3], 2.64 µM (active); in assay [4], 7.43 µM (active); in assay [5], 19.3 µM (active); in assay [6], 14.8 µM (active). For the same compound, the Potency in [7] was 3.06 µM (active); in assay [8] it was 9.35 µM (active); in assay [9] it was 3.72 µM (active); in [12] it was 14.8 µM (active). Besides, in assay [10], the Potency entry is “inactive”.

With `COCCOc1ccc2c(c1)ncn2-c1ccc2cccc(N3CCC(N)CC3)c2n1`, the Potency in assay [1] was 18.7 µM (active); in [2] it was 21.5 µM (active); in [3], 23.5 µM (active); in assay [4], 9.35 µM (active); in assay [5], 27.3 µM (active); in [6] it was 26.4 µM (active). Also, the Potency in [7] was 19.3 µM (active); in assay [8], 29.6 µM (active); in [9] it was 29.6 µM (active); in assay [12] it was 23.5 µM (active). In [10], the Potency entry is “inactive”.

Turning to `CN1CCC(CNc2ccc3ncc(-c4cccc(OC(F)(F)F)c4)n3n2)CC1`, the Potency in [1] was 18.7 µM (active); in assay [2], 7.64 µM (active); in assay [3], 18.7 µM (active); in assay [4] it was 14.8 µM (active); in [5], 27.3 µM (active); in assay [6] it was 18.7 µM (active). Besides, the Potency is 4.85 µM (active) in assay [7]; 18.7 µM (active) in [8]; 23.5 µM (active) in assay [9]; 18.7 µM (active) in assay [10]; 23.5 µM (active) in assay [11]; 18.7 µM (active) in [12].

As to `O=C(CCCCCCNC(=O)c1cnc(N(c2ccccc2)c2ccccc2)nc1)NO`, the Potency was 11.8 µM (active) in [1]; 10.8 µM (active) in assay [2]; 3.72 µM (active) in assay [3]; 4.69 µM (active) in assay [4]; 17.2 µM (active) in assay [5]; 5.9 µM (active) in assay [6]. For the same compound, the Potency in assay [7] was 6.85 µM (active); in [8], 13.2 µM (active); in [9], 14.8 µM (active); in assay [11], 14.8 µM (active); in assay [12], 9.35 µM (active). Further, the Potency result in assay [10] was “inactive”.

Consider `CC=C1NC(=O)[C@H]2CSSCCC=C[C@H](CC(=O)N[C@H](C(C)C)C(=O)N2)OC(=O)[C@H](C(C)C)NC1=O`, for which the Potency in assay [1] was 0.0118 µM (active); in assay [2], 0.121 µM (active); in assay [3], 0.0093 µM (active); in assay [4] it was 0.0093 µM (active); in [5] it was 0.0122 µM (active); in assay [6] it was 0.0053 µM (active). Also, the Potency in assay [7] was 0.0193 µM (active); in [8], 0.0148 µM (active); in assay [9], 0.0118 µM (active); in assay [10], 0.0526 µM (active); in assay [11] it was 0.0296 µM (active); in [12], 0.0148 µM (active). Moreover, the Potency in assay [14] was 11.7 µM (active). The Potency entry in assay [13], in [20], in assay [16], in [17], in [18] and in assay [19] was “inactive” throughout.
